Active and inactive are the calls of the source. Unless noted, no rule for the calls is given here.

One test in a line: inhibitors of Cryptococcus chitosan production, flow cytometry, Cibacron Brilliant Red staining (AID 1347148).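 Also: compound exposure lasted three days at 37 degrees C.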 Conditions: Cryptococcus neoformans chitosan, stronger effect = lower value; at 10 µM unless noted. A general note: In flow cytometry, cells or beads pass a laser one at a time.
`CCCCC(C)(O)C/C=C/[C@H]1[C@H](CCCCCCC(=O)O)C(=O)C[C@@H]1O` (some centres not stated): the fold fluorescence was 3.98 (inactive).

Consider `CCCCCCCCCCCCCCCC(=O)C1=C(O)[C@H](CO)OC1=O`, for which the fold fluorescence is 2.82 [at 135.7 µM] (active).

As to `CCCCCCCCCCCCCCCCCCOC[C@@H](COP(=O)([O-])OCC[N+](C)(C)C)OC(C)=O`, the fold fluorescence is 3.94 (inactive).

For the compound `C=C1/C(=C\C=C2/CCC[C@]3(C)[C@@H]2CC[C@H]3[C@@H](C)CCCC(C)(C)O)C[C@H](O)C[C@H]1O`, the fold fluorescence is 7.1 (inactive).

Consider `C=C1C(=O)O[C@@H]2C3OC3(C)CC/C=C(\C)CC[C@@H]12` (some centres not stated), for which the fold fluorescence is 11.6 [at 201.4 µM] (inactive).

Regarding `O[C@H]1C=C2CCN3Cc4cc5c(cc4C(C23)[C@@H]1O)OCO5` (some centres not stated), the fold fluorescence was 10.6 [at 174 µM] (inactive).

As for `COC(=O)[C@H]1[C@@H]2C[C@@H]3c4[nH]c5ccccc5c4CCN3C[C@H]2CC[C@H]1O`, the fold fluorescence is 3.91 [at 141.1 µM] (inactive).

Turning to `CCCCC[C@@H](O)/C=C/[C@H]1[C@H](C/C=C\CCCC(=O)O)[C@@H]2CO[C@H]1C2`, the fold fluorescence was 4.13 (inactive).

Regarding `CCCCC[C@H](O)CCCC(=O)O`, the fold fluorescence was 4.65 [at 265.6 µM] (inactive).

Take `COC1=C2C[C@H](C)C[C@@H](OC)[C@@H](O)[C@H](C)/C=C(\C)[C@@H](OC(N)=O)[C@H](OC)/C=C\C=C(/C)C(=O)NC(=CC1=O)C2=O`: the fold fluorescence is 25.2 [at 89.2 µM] (inactive).

`C[C@@H](/C=C/c1cccc(Oc2ccc(F)cc2)c1)N(O)C(N)=O`: the fold fluorescence is 6.07 [at 158.1 µM] (inactive).

Turning to `CCCCC[C@@H](O)/C=C/[C@H]1[C@H](C/C=C\CCCC(=O)O)[C@@H](O)C[C@@H]1O`, the fold fluorescence was 4.53 (inactive).

With `CCCCCCCCCCCCCC[C@H](F)C(=O)O`, the fold fluorescence was 6.01 (inactive).

As for `CC(C)[C@@H](O)CC[C@H](C)[C@@H]1CC[C@@H]2[C@H]3CC=C4C[C@H](O)CC[C@@]4(C)[C@@H]3CC[C@]21C`, the fold fluorescence is 4.41 [at 124.2 µM] (inactive).

Turning to `C[S@](=O)c1ccc(-c2nc(-c3ccc(F)cc3)c(-c3ccncc3)[nH]2)cc1`, the fold fluorescence was 8.78 [at 132.5 µM] (inactive).

For `CCCCCCCCCCCC[C@H](O)C(=O)O`, the fold fluorescence was 5.23 (inactive).

In the case of `CCCCCCOC(=O)C1(O)CC2OC1(C)n1c3ccccc3c3c4c(c5c6ccccc6n2c5c31)C(=O)NC4` (configuration not stated), the fold fluorescence is 4.72 [at 9.3 µM] (inactive).

Regarding `CCCCC/C=C\C[C@H](O)/C=C/C=C/C=C\[C@H](O)CCCC(=O)O`, the fold fluorescence is 3.97 [at 1 µM] (inactive).

With `CC1(COc2ccc(C[C@@H]3SC(=O)NC3=O)cc2)CCCCC1`, the fold fluorescence was 5.39 (inactive).

In the case of `CCCCC[C@@H](O)/C=C/[C@H]1[C@H](C/C=C\CCCC(=O)O)[C@H](O)C[C@H]1O`, the fold fluorescence was 4.85 (inactive).

Regarding `COc1ccc(CCN(C)CCC[C@@](C#N)(c2ccc(OC)c(OC)c2)C(C)C)cc1OC`, the fold fluorescence is 7.65 [at 110 µM] (inactive).

As to `Nc1ncnc2c1c(I)cn2C1OC(CO)C(O)C1O` (configuration not stated), the fold fluorescence was 3.83 [at 127.5 µM] (inactive).

As to `CCCCCCCCCCCCCCCC(=O)OC[C@@H](COP(=O)(O)O)OC(=O)CCCCCCCCCCCCCCC`, the fold fluorescence was 3.86 (inactive).

For `CCCCC/C=C\C=C\[C@@H](O)CCCCCCCC(=O)O`, the fold fluorescence is 5.71 [at 1 µM] (inactive).

`CC[C@@]1([C@@H]2O[C@@H]([C@H]3O[C@@](O)(CO)[C@H](C)C[C@@H]3C)C[C@@H]2C)CC[C@H]([C@]2(C)CCC3(C[C@H](O)[C@@H](C)[C@@H]([C@@H](C)[C@@H](OC)[C@H](C)C(=O)O)O3)O2)O1` (some centres not stated): the fold fluorescence is 4.7 [at 72.2 µM] (inactive).

With `CCCCCCCC/C=C\CCCCCCCC(=O)OC[C@H](O)COP(=O)(O)O`, the fold fluorescence is 3.84 (inactive).

For the compound `CC[C@@H](CO)Nc1nc(NCc2ccccc2)c2ncn(C(C)C)c2n1`, the fold fluorescence was 9.95 [at 141.1 µM] (inactive).

`CC(C)COC[C@H](CN(Cc1ccccc1)c1ccccc1)N1CCCC1`: the fold fluorescence was 8.48 [at 136.4 µM] (inactive).

Turning to `C[C@@](O)(C(=O)Nc1ccc(S(=O)(=O)c2ccccc2)cc1)C(F)(F)F`, the fold fluorescence was 5.17 [at 133.9 µM] (inactive).

Turning to `C=C[C@@H]1CN2CCC1C[C@H]2[C@H](O)c1ccnc2ccc(OC)cc12` (some centres not stated), the fold fluorescence was 3.61 [at 154.1 µM] (inactive).

A short description of the next test: modifiers of HSF1 nuclear foci, imaging, Selleck Cancer Library (AID 1347162; in the data active = plate-normalised HSF1 focus index below about 0.46). The conditions noted are these: human cells, at 10 µM; SSMD: measured here: HSF1 foci SSMD mean; cell count: measured here: cell number; plate-normalised HSF1 focus index: stronger effect = lower value.
As for `CCCCCc1ccc(/C=C/[C@H](O)[C@@H](CO)NC)cc1`, the plate-normalised HSF1 focus index was 1.1 (inactive), the SSMD worked out at 1.63 and the cell count stood at 6120.

For the compound `COC(=O)[C@H](CCCN=C(N)N)NS(=O)(=O)c1ccc(C)cc1`, the cell count was 7120, the SSMD amounted to 1.44 and the plate-normalised HSF1 focus index is 1.08 (inactive).

In the case of `CO[C@H]1C[C@@H]2CC[C@@H](C)[C@@](O)(O2)C(=O)C(=O)N2CCCC[C@H]2C(=O)O[C@H]([C@@H](C)C[C@@H]2CC[C@@H](OCCO)[C@H](OC)C2)CC(=O)[C@H](C)/C=C(\C)[C@@H](O)[C@@H](OC)C(=O)[C@H](C)C[C@H](C)/C=C/C=C/C=C/1C`, the cell count is 6750, the plate-normalised HSF1 focus index was 1.15 (inactive) and the SSMD amounted to 2.84.

With `C=C1/C(=C/C=C2\CCC[C@]3(C)[C@@H]([C@H](C)/C=C/[C@@H](C)C(C)C)CC[C@@H]23)C[C@@H](O)C[C@@H]1O`, the SSMD was 1.3, the plate-normalised HSF1 focus index is 1.07 (inactive) and the cell count worked out at 6600.

`O=C1c2ccccc2-c2nc3nonc3nc21`: the plate-normalised HSF1 focus index is 0.229 (active), the SSMD was -15 and the cell count was determined as 3090.

`O=C1Nc2ccc(-c3cccnc3)cc2/C1=C/c1ccc[nH]1`: the SSMD is -1.39, the cell count came to 7060 and the plate-normalised HSF1 focus index was 0.916 (inactive).

As for `OC[C@H]1O[C@@H](n2cnc3c2NC=NC[C@H]3O)CC1O` (some centres not stated), the plate-normalised HSF1 focus index is 1.17 (inactive), the cell count came to 7070 and the SSMD turned out to be 3.2.

Take `NC(=NCCC[C@H](N)C(=O)O)N[N+](=O)O`: the cell count stood at 7230, the plate-normalised HSF1 focus index is 1.18 (inactive) and the SSMD was 2.98.

`O=C(Nc1ncc([N+](=O)[O-])s1)c1ccc([N+](=O)[O-])c(Cl)c1`: the SSMD is 2.47, the plate-normalised HSF1 focus index is 1.15 (inactive) and the cell count was 7090.

The record behind these values is PubChem BioAssay.
